{
  "source": "PubChem BioAssay (NCI)",
  "note": "Several values for one entry are separate records, joined by “and”; a condition that tells them apart may be missing. Equal entries are not always repeated. The panel holds about 83,000 compounds, 20% with a hit somewhere; the sample as a whole holds those more often.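 Cell lines were cultured in 96-well plates, exposed to a single compound concentration, and assessed for percent growth 48 hours later.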 Values without a mark were called inactive. Activity calls are given as the source filed them. How the source made its calls: active means growth percent below 10; inactive means the rest.",
  "data": [
    {"test_system": "HL-60(TB) leukemia", "assay": "NCI-60 one-dose screen, 48 h (100 = growth as untreated, 0 = no growth, -100 = all killed)", "settings": "10 µM unless noted", "values": [
      {"compound": "CCCCOC1NC(=O)NC(=O)C1(F)C(=O)OCC", "note": "(stereo not given)", "growth": "63.5%"},
      {"compound": "CO/N=C(/C)c1ccc(NC(=O)CSc2nnc(-c3ccncc3)n2-c2ccccc2)cc1", "growth": "86%"},
      {"compound": "Cc1c(-n2nnc(-c3nc4ccccc4s3)c2N)c(=O)n(-c2ccccc2)n1C", "growth": "99.2%"},
      {"compound": "N#CCCN1CCN(CCC#N)C1=S", "growth": "129%"},
      {"compound": "CN(C)c1ccc2nc3ccc(=O)cc-3sc2c1", "growth": "-21.3% (active) and -7.59% (active)"},
      {"compound": "c1ccc(Cc2nn3cc(-c4ccccc4)nc3s2)cc1", "growth": "68%"},
      {"compound": "COc1cccc2c1C=C1CCCCC3=Cc4c(OC)cccc4OC13O2", "growth": "19.1%"},
      {"compound": "C/C(=C\\CCc1ccoc1)CC/C=C(\\C)CCCC1COC(=O)C1", "note": "(stereo not given)", "growth": "95.8%"},
      {"compound": "O=C(c1nn(-c2ccc(Cl)cc2)cc1O)n1nc(C(F)(F)F)cc1-c1ccccc1", "growth": "-14.8% (active)"},
      {"compound": "O/N=C/c1ccc(O)cc1O", "growth": "96.9%"},
      {"compound": "C=C(C)[C@@H]1CC[C@]2(C(=O)N3CCN(C)CC3)CC[C@]3(C)[C@H](CC[C@@H]4[C@@]5(C)CC(=C/c6ccncc6)/C(=N/O)C(C)(C)[C@@H]5CC[C@]43C)[C@@H]12", "growth": "40.4%"},
      {"compound": "CCCCNC(=O)CC1=C(C)/C(=C/c2[nH]c(-c3ccc[nH]3)cc2OC)N=C1C", "growth": "12.9%"},
      {"compound": "Cc1sc(N=Nc2ccc(N(C)C)cc2)[n+]([O-])c1C", "growth": "92.7%"},
      {"compound": "Fc1ccc2nc(-c3cc(-c4ccc5c(c4)OCO5)n[nH]3)[nH]c2c1", "growth": "13.9%"},
      {"compound": "CCOc1cc(CCNS(=O)(=O)c2ccc(C)cc2)c(C(C)=O)cc1OCC", "growth": "46.5% [100 µM]"}
    ]}
  ]
}
